Bioassay records: PubChem, Broad Institute
The full list was thinned out, with hits kept by preference.
miR-122 inh = miR-122 suppressors via Renilla sensor increase, primary screen, cell-based, Huh7 psiCHECK-miR122, Renilla luciferase, single point. 48 h. activation, % at 12.5 µM. 340,000 compounds, 0.14% hits;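 active = mean activation of 30% or more, with every replicate also reaching 30%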;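 also: higher luciferase signal means stronger suppression of miR-122 activity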
Each line names hits and unclear results; the compound was inactive in the other large screens.

C[C@H]1CN([C@@H](C)CO)C(=O)c2cc(/C=C/c3ccccc3)cnc2O[C@@H]1CN(C)C(=O)Nc1ccccc1F	none
C[C@H]1CN([C@@H](C)CO)C(=O)c2cc(/C=C/c3ccccc3)cnc2O[C@@H]1CN(C)Cc1ccccc1F	none
COc1ccccc1-c1ccc2c(c1)O[C@@H](CN(C)S(=O)(=O)c1ccc(F)cc1)[C@@H](C)CN([C@@H](C)CO)S2(=O)=O	miR-122 inh 35.9
C[C@@H]1CN([C@H](C)CO)S(=O)(=O)c2ccc(C#Cc3ccccc3F)cc2O[C@@H]1CN(C)C(=O)Cc1ccncc1	miR-122 inh 52.1
C[C@@H]1CN([C@@H](C)CO)C(=O)c2cc(/C=C/c3ccccc3)cnc2O[C@@H]1CN(C)Cc1cccc(C(=O)O)c1	none
COCC(=O)N(C)C[C@H]1Oc2cc(-c3ccccc3F)ccc2S(=O)(=O)N([C@@H](C)CO)C[C@H]1C	miR-122 inh 55.2
C[C@H](CO)N1C[C@H](C)[C@H](CN(C)S(=O)(=O)c2ccccc2)Oc2ncc(C#CC3(O)CCCC3)cc2C1=O	none
CCC(=O)N(C)C[C@H]1Oc2ncc(C#CC3(O)CCCC3)cc2C(=O)N([C@H](C)CO)C[C@@H]1C	none
COc1ccc(Oc2ccc(N/C=C3\CCCC3=O)cc2)cc1	miR-122 inh 35.9
C[C@H]1CN([C@@H](C)CO)C(=O)c2cc(C#Cc3ccccn3)cnc2O[C@H]1CN(C)C(=O)c1cnccn1	none
COCC(=O)N(C)C[C@@H]1Oc2cc(C#CC3CC3)ccc2S(=O)(=O)N([C@@H](C)CO)C[C@H]1C	none
C[C@H](CO)N1C[C@H](C)[C@H](CN(C)C(=O)NC2CCCCC2)Oc2ncc(-c3cccc(C(F)(F)F)c3)cc2C1=O	miR-122 inh 33
CN1C(=O)c2cc(NC(=O)c3cccc(F)c3)ccc2OC[C@@H]2O[C@@H](CC(=O)O)CC[C@@H]21	miR-122 inh 87
C[C@H]1CN([C@@H](C)CO)C(=O)c2cc(-c3ccc(F)cc3)cnc2O[C@@H]1CN(C)C(=O)c1cccnc1	none
C[C@H](CO)N1C[C@H](C)[C@H](CN(C)C(=O)CC2CC2)Oc2cc(-c3ccccc3)ccc2S1(=O)=O	none
C[C@H](CO)N1C[C@H](C)[C@H](CN(C)Cc2cccc(C(=O)O)c2)Oc2ncc(C#CCc3ccccc3)cc2C1=O	none
Cc1ccc(CN2CCSc3ccc(C(=O)NCc4ccco4)cc32)cc1	none
C[C@H](CO)N1C[C@H](C)[C@@H](CN(C)Cc2ccccn2)Oc2cc(-c3cccnc3)ccc2S1(=O)=O	none
C[C@H](CO)N1C[C@H](C)[C@@H](CN(C)Cc2cccc(F)c2)Oc2ncc(C3=CCCCC3)cc2C1=O	none
C[C@H](CO)N1C[C@H](C)[C@@H](CN(C)C(=O)Cc2ccccc2)Oc2cc(C#Cc3ccccc3F)ccc2S1(=O)=O	none
COc1ccccc1-c1ccc2c(c1)O[C@H](CN(C)C(C)=O)[C@H](C)CN([C@H](C)CO)S2(=O)=O	none
CCCC#Cc1ccc2c(c1)O[C@H](CN(C)C(=O)CC)[C@@H](C)CN([C@@H](C)CO)S2(=O)=O	none
C[C@@H]1CN([C@@H](C)CO)S(=O)(=O)c2ccc(C#C[C@@H](C)O)cc2O[C@H]1CN(C)CC1CCOCC1	none
COCC#Cc1cnc2c(c1)C(=O)N([C@@H](C)CO)C[C@H](C)[C@@H](CN(C)C(=O)Nc1c(C)noc1C)O2	none
C[C@H]1CN([C@@H](C)CO)C(=O)c2cc(C#Cc3ccccc3)cnc2O[C@H]1CN(C)C(=O)c1ccccn1	none
Cc1ccc(C2CC(C(F)(F)F)n3nc(C(=O)NCc4ccco4)cc3N2)cc1 (stereo not given)	miR-122 inh 40.9
C[C@@H]1CN([C@H](C)CO)S(=O)(=O)c2ccc(-c3ccccc3)cc2O[C@H]1CN(C)Cc1cncnc1	none
O=C(C1CCCCC1)N1C[C@H]2[C@@H](c3ccccc31)[C@@H](CO)N2C(=O)c1ccccc1	none
C[C@@H]1CN([C@@H](C)CO)S(=O)(=O)c2ccc(C#CC3CC3)cc2O[C@@H]1CN(C)C(=O)c1cccc(F)c1	miR-122 inh 41.7
CCCNC(=O)N(C)C[C@H]1Oc2cc(C#CCOC)ccc2S(=O)(=O)N([C@H](C)CO)C[C@H]1C	none
C/C=C/c1ccc2c(c1)O[C@H](CN(C)S(C)(=O)=O)[C@H](C)CN([C@H](C)CO)S2(=O)=O	none
c1ccc(-c2nnc3n2CCCC3)cc1	miR-122 inh 33
COCC#Cc1cnc2c(c1)C(=O)N([C@H](C)CO)C[C@@H](C)[C@@H](CN(C)Cc1ccccc1)O2	none
COc1ccc(NS(=O)(=O)c2cc(NC(=O)c3ccc(Cl)cc3)ccc2N2CCOCC2)cc1	none
COC(=O)c1c(N)nc(C)n1-c1ccc(OC)cc1	miR-122 inh 34
Cc1ccc(S(=O)(=O)Nc2ccc3c(c2)C(=O)N([C@@H](C)CO)C[C@H](C)[C@H](CN(C)C(=O)Nc2ccc(F)cc2)OCCCC[C@@H](C)O3)cc1	none
C[C@H]1CN([C@@H](C)CO)C(=O)c2cc(C#CC3(O)CCCC3)cnc2O[C@H]1CN(C)Cc1cncnc1	none
C[C@H](CO)N1C[C@H](C)[C@H](CN(C)C(=O)C2CCCCC2)Oc2ncc(-c3ccccc3F)cc2C1=O	none
C[C@@H]1CN([C@@H](C)CO)C(=O)c2cc(-c3ccc(F)cc3)cnc2O[C@H]1CN(C)C(=O)c1ccccn1	none
C[C@H]1CN([C@@H](C)CO)S(=O)(=O)c2ccc(C#Cc3cccnc3)cc2O[C@H]1CN(C)CC1CCOCC1	none
CO[C@H]1CN(C)C(=O)c2ccc(NC(=O)Nc3ccc(F)cc3)cc2OC[C@H](C)NC[C@H]1C	none
CC(=O)N(C)C[C@H]1Oc2cc(C#CC3CCCCC3)ccc2S(=O)(=O)N([C@H](C)CO)C[C@@H]1C	none
CCC(=O)N(C)C[C@H]1Oc2ncc(C#C[C@H](C)O)cc2C(=O)N([C@@H](C)CO)C[C@H]1C	none
C[C@@H]1CN([C@@H](C)CO)C(=O)c2cc(C#Cc3cccc(F)c3)cnc2O[C@@H]1CN(C)C(=O)C1CC1	none
C/C=C/c1cnc2c(c1)C(=O)N([C@H](C)CO)C[C@@H](C)[C@H](CN(C)S(=O)(=O)c1cccs1)O2	none
CC(C)C#Cc1cnc2c(c1)C(=O)N([C@H](C)CO)C[C@H](C)[C@@H](CN(C)C(=O)c1ccccc1)O2	none
C[C@H](CO)N1C[C@H](C)[C@@H](CN(C)C)Oc2cc(-c3ccc(C(=O)N(C)C)cc3)ccc2S1(=O)=O	none
C[C@H]1CN([C@@H](C)CO)C(=O)c2cc(C#CC(C)(C)O)cnc2O[C@@H]1CN(C)C(=O)C1CC1	none
C[C@@H]1CN([C@@H](C)CO)C(=O)c2cc(C#CC3(O)CCCC3)cnc2O[C@H]1CN(C)S(=O)(=O)c1ccccc1	none
COc1ccc(-c2ccc(C#N)c(OC(=O)c3c(Cl)cccc3Cl)n2)cc1	miR-122 inh 31.8
